Compounds with a hit are over-represented: about 18% of the library has one in this group of screens.
RORg inh: inhibitors of mouse ROR gamma transcriptional activity; Potency, µM (top dose mostly 53.6 µM), without a hit: at the top dose activity change, negative = inhibition, actives largely listed as inhibitors; P51450; Drosophila S2 Gal4-RORgamma UAS-luciferase reporter, 20 h; actives 5.4% (n = 310,000); further: potency means the concentration at half of the fitted maximal effect; nearly all actives have a fitted effect of over 60% in size
Target sequence (P51450 whole entry, looked up, the tested form may be a part): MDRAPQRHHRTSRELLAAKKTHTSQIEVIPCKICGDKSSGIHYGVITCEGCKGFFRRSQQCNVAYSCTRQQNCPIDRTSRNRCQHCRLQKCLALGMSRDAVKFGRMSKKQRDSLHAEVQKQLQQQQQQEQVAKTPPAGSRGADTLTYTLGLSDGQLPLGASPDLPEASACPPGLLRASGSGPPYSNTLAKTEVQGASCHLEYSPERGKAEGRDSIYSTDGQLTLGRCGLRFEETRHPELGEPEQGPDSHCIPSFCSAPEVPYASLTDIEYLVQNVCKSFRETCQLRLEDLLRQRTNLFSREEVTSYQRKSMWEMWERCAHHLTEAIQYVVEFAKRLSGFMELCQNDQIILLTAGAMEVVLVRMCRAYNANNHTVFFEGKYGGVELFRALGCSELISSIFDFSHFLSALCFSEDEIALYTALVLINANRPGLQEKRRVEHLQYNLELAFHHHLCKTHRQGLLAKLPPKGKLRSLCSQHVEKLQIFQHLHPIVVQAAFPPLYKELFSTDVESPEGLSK
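Read-out: Photinus luciferase luminescence; inhibitors lower reporter signal. Insect Schneider cells with Gal4-ROR gamma fusion under metallothionein promoter, UAS reporter; 700 uM final copper sulfate induction, 20 hr, ambient temperature.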
LDHA inh: LDHA (human) enzyme inhibition. purified LDHA, NADH/diaphorase-resazurin fluorescence; hits give low values. activity change, % (values are at about 110 or 230 µM). actives 0.15% (n = 480,000). AID 1347041; in the data active means activity change below about -30%; inconclusive means mostly about -25% to -30%;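 further: plate controls were DMSO wells for no effect and wells without enzyme for full effect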
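Resorufin fluorescence (ex540/em590), read at 0 and 20 min after diaphorase/resazurin addition, reports the NADH left after a 5 min room-temperature reaction of 2 nM human LDH5 with 0.06 mM NADH and 0.2 mM pyruvate.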
DT40 TDP1 no CPT: qHTS for Inhibitors of human tyrosyl-DNA phosphodiesterase 1 (TDP1): qHTS in cells in absence of CPT. DT40 Tdp1-/- hTDP1 cells, no CPT, ATP luminescence, 48 h. actives 15% (n = 420,000). Potency, µM (series often up to 46.2 µM), without a hit: at the top dose activity change, negative = growth inhibition, most hits filed as inhibitors. AID 686978, 2013; further: potency means the concentration at half of the fitted maximal effect; nearly all actives have a fitted effect of over 55% in size
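Growth kinetics read by CellTiter-Glo luminescence after ≥48 hr at 37 °C. Cells: DT40 Tdp1-/- stably carrying human TDP1, 400 per well, compound exposure in the absence of CPT (DMSO vehicle).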
VP16 counter: counter-screen for ROR gamma inhibitors: Gal4-VP16 reporter | Drosophila S2 Gal4-VP16 UAS-luciferase, luminescence, 20 h | AID 2546 | actives 3.5% (n = 310,000) | Potency, µM (titrated, usually from 53.6 µM), for inactives: at the top dose activity, negative = inhibition, actives largely listed as inhibitors;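 further: Gal4-VP16 expression switched on by copper sulfate through the metallothionein promoter; potency means the concentration at half of the fitted maximal effect; nearly all actives have a fitted effect of over 50% in size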
DT40 TDP1 CPT: DT40-hTDP1 cell growth loss with CPT; chicken DT40 Tdp1-/-;hTDP1 cells + 20 nM CPT, ATP luminescence, 48 h; Potency, µM (top dose mostly 46.2 µM), for the others: at the highest dose activity change, negative = growth inhibition, most hits filed as inhibitors; actives 12% (n = 420,000); further: potency means the concentration at half of the fitted maximal effect; nearly all actives have a fitted effect of over 55% in size
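Chicken DT40 Tdp1-/- cells stably complemented with human TDP1 were seeded at 400 cells/well in medium containing 20 nM camptothecin, exposed to pin-transferred compounds, and grown at 37 °C for at least 48 hr. Viability was read as ATP luminescence.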
IL-1B inflam inh: inhibitors of inflammasome signaling (IL-1 beta secretion); THP-1 LPS/ATP IL-1B secretion, AlphaLISA, 16 h; hits give low values; activity change, % at 57.5 µM; actives 4.7% (n = 360,000); in the data active means activity change below about -50%; inconclusive means mostly about -30% to -49%
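THP-1 cells pretreated 1 hr with compounds (up to 57.5 uM final), then stimulated with LPS (250 ng/mL final) plus ATP (1.25 mM final); secreted IL-1B measured by AlphaLISA after 16 hr, decreased signal indicating inhibition.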
Active calls of the source: *; ? = inconclusive; · = not tested or not shown. Unless noted, the call rests on the fitted dose curve; in most records, active means well fitted curve in the direction sought with a large enough effect; inconclusive means small, poorly fitted or top-dose-only effect, or another doubt; inactive means no such curve, though single readings can be large; an effect the other way counts as inactive or inconclusive. Unless noted, on the % scale 0 is the no-effect control and ±100 the full control effect.

SMILES | RORg inh | LDHA inh | DT40 TDP1 no CPT | VP16 counter | DT40 TDP1 CPT | IL-1B inflam inh
COc1cccc(/C=C/c2nc(C#N)c(N(C)C)o2)c1 | · | 18 | · | · | · | ·
COc1ccc(NC2=C(c3ccc(C(F)(F)F)cc3)C(=O)c3ccccc32)cc1 | · | 3 | ? | · | ? | ·
O=C(Nc1nnc(S(=O)(=O)N2CCCc3ccccc32)s1)c1ccc(Cl)cc1 | · | -14 | 18µM* | · | ? | ·
O=C(O)c1ccc(N2C(=O)CSC2=S)cc1 | · | 0 | ? | · | ? | -62*
COc1ccc(-c2ccc([C@H]3[C@H]4C=CC[C@@H](C)[C@@H]4C(=O)N3Cc3ccccc3)c(F)c2)cc1OC | ? | 0 | 16µM* | -1% | 18µM* | ?
CC(C)c1nc2oc3c(=O)n(C)cnc3c2c2c1CCC2 | · | 39 | · | · | · | ·
Cn1c(N2CCOCC2)c(/C=N/OC(=O)c2ccc(F)cc2)c2ccccc21 | 0.63µM* | -7 | 2.9µM* | 2.2µM* | 3.7µM* | 42
CCCc1[nH]nc2c1C(c1ccoc1)C(C#N)=C(N)O2 (stereo unspecified) | ? | 1 | ? | -23% | ? | -80*
Ic1ccc(SN(Cc2ccco2)Sc2ccc(I)cc2)cc1 | · | 8 | · | · | · | ·
Brc1ccccc1NC1C2CC3CC(C2)CC1C3 (stereo unspecified) | · | -3 | · | · | · | ·
CCOC(=O)c1ccc(Nc2cc(C)nc(-c3ccccc3)n2)cc1 | 31% | 1 | 5.2µM* | -7% | 4.6µM* | 40
CCc1ccc2nc(-c3ccnn3CC)cc(C(=O)O)c2c1 | · | -4 | · | · | · | ·
COc1ccc2cc(CNC(=O)CNC(=O)c3cc(C)cc(C)c3)ccc2c1 | · | 3 | · | · | · | ·
O=C1Nc2ccc(Br)cc2/C1=C/C(=O)c1ccc2c(c1)OCO2 | 11µM* | -13 | 3.3µM* | ? | 5.8µM* | ?
CC(=O)Nc1cccc(-c2ccnc3c2CC(C)(C(=O)Nc2ccc(Cl)cc2)O3)c1 (stereo unspecified) | · | 1 | 4.1µM* | · | 1.6µM* | -20
Cc1nc2ccccn2c1-c1ccnn1S(=O)(=O)c1ccc(F)cc1 | 0% | 0 | 12µM* | ? | 21µM* | 20
CC(=O)N1CCN(S(=O)(=O)c2cccc(C(=O)N3CCN(S(=O)(=O)c4c(C)c(C)cc(C)c4C)CC3)c2)CC1 | · | -5 | 21µM* | · | ? | -15
Nc1c(N(CCC2=CCCCC2)C(=O)c2ccccc2F)c(=O)[nH]c(=O)n1Cc1ccccc1 | · | -13 | -25% | · | ? | 13
Cc1[nH]c2ccccc2c1C(=O)C(=O)Nc1ccc(Oc2ccccc2)cc1 | · | -1 | · | · | · | ·
CCOc1ccc(-n2nnnc2CNC(=O)Nc2ccc3c(c2)OCO3)cc1 | · | 9 | · | · | · | ·
COC(=O)C1=C(C)OC(n2cccc2)=C(C#N)C1c1cccc(OC)c1OC (stereo unspecified) | · | 11 | · | · | · | ·
CCONC(=O)CSCc1ccc(C)cc1 | · | 10 | · | · | · | ·
O=C(CSc1nc2cc(S(=O)(=O)N3CCCCC3)ccc2o1)N1CCc2ccccc21 | · | 8 | · | · | · | ·
N=C(N)c1cccc(OCc2cccnc2)c1 | · | 25 | · | · | · | ·
CCS(=O)(=O)N1CCC(C(=O)Nc2ccc(OC)c(OC)c2)CC1 | · | 12 | · | · | · | ·
SMILES | RORg inh | LDHA inh | DT40 TDP1 no CPT | VP16 counter | DT40 TDP1 CPT | IL-1B inflam inh
CCCN(CCC)c1nn2c(=O)c(C(=O)NCc3cccc(OC)c3)cnc2s1 | · | -15 | 16µM* | · | ? | ·
CCOC(=O)c1c(C)oc2ccc(OCc3cc(C(=O)OC)oc3C)cc12 | -19% | -3 | 13µM* | 14% | 18µM* | -17
COc1ccc(-c2ccc(OC)c(C3C4C=CCC(C)C4C(=O)N3Cc3ccccc3)c2)cc1OC (stereo unspecified) | 12% | · | · | 2% | · | ·
CC(C)(C)c1ccc(C(=O)Oc2ccc3c(c2)OCC3=O)cc1 | 5% | -2 | -20% | -1% | -24% | 13
O=C1NC[C@H](CCCCN2C[C@H](Cc3ccccc3)N(CC3CCCCC3)C(=O)C2=O)N(CC2CCCCC2)C1=O | · | 0 | 29µM* | · | ? | -77*
Cc1cc(C)cc(C(=O)C(C#N)C(=O)c2cccs2)c1 (stereo unspecified) | · | 0 | · | · | · | ·
Clc1nc(Nc2ccc(N3CCOCC3)cc2)c2ccccc2n1 | ? | -16 | ? | -4% | ? | -64*
O=C(NNC(=O)c1cc2ccccc2cc1O)c1cccs1 | 20µM* | 18 | ? | ? | 23µM* | 176
CCNC(=O)NC(=O)CSc1ccc2ccccc2n1 | · | 1 | · | · | · | ·
COc1ccc2[nH]c(=O)c(C(c3nnnn3C3CCCC3)N3CCN(Cc4ccc5c(c4)OCO5)CC3)cc2c1 (stereo unspecified) | 1% | 1 | ? | -5% | 26µM* | ?
